Over roughly 33,000 sequences, “E-score (-0.5 to 0.5)” has its median near -0.021; the highest 2% begin near 0.32. This is one part of a sample in which the highest values are shown more often than they occur.
The sequences below were run against T1, Zap1 (UniProt P47043) (assay: PBM E-score (8-mer binding enrichment) (E-score (-0.5 to 0.5)); higher = stronger / more preferred TF binding). Settings: protein concentration: 200 nM; construct: GST-full length.
T1 sequence: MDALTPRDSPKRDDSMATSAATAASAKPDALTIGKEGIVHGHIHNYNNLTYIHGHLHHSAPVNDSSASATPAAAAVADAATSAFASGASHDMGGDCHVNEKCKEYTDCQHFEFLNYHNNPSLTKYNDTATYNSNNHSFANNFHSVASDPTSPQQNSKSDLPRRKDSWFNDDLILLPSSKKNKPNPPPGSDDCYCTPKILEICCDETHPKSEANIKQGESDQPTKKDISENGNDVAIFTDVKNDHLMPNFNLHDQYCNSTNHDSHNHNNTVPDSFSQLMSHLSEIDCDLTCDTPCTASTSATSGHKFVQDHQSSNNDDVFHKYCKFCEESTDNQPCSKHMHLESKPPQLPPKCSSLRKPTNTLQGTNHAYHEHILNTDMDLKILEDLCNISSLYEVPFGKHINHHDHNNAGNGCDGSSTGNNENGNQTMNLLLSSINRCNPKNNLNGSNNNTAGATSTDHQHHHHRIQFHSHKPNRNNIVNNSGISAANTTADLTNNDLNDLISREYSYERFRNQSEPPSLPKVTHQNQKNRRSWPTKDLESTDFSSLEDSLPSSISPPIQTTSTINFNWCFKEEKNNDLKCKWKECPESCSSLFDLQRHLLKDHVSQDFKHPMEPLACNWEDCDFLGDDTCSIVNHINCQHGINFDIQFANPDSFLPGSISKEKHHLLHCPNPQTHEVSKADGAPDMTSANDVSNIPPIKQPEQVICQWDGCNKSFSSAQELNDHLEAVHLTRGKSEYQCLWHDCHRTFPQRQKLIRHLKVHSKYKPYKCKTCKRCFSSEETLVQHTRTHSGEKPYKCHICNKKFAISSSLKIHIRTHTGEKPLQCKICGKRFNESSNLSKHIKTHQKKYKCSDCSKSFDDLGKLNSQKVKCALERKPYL
Method: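 Universal 'all 10-mer' protein binding microarrays (Agilent AMADID 015681) probed with GST-tagged S. cerevisiae TFs (full-length or DBD) made by in vitro transcription/translation (PURExpress), about 100-200 nM. Bound TF was detected with fluorescent anti-GST. Each ungapped 8-mer (which stands for itself and its reverse complement) is scored by the PBM enrichment score (E-score), a modified Wilcoxon-Mann-Whitney statistic from -0.5 to +0.5, computed with the Universal PBM Analysis Suite. Scale: above 0.35 generally sequence-specific binding.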

Sequence	PBM E-score
CGGGGTCA	0.332
ACGATGCG	-0.223
AGTTATCA	0.186
GTGCTGTA	-0.06
CGGTAACG	0.0507
ATGGGTAC	0.328
GCATTAGC	-0.151
AGTTAAAC	0.0887
CACGGTTA	0.372
GCCCTGTA	-0.0104
GATGACCA	0.129
AGAAGCCA	-0.0472
GGTACCAC	0.362
CGTGGTTC	0.185
CCGGGTGA	0.218
AGTAACTA	0.219
AGTGGTCA	0.197
GAGTGCAA	0.0286
CCCCTGAG	-0.0275
AGTAGCAG	-0.0921
ACCCGTCT	-0.0166
GAGTGACC	0.239
GTAGCAAC	-0.0913
CCCCCGGG	0.167
ACTATCGC	-0.0428

Sequence	PBM E-score
TAACCCAA	0.424
AAGGGTAG	0.375
ATCGAATG	-0.106
CTATGAGC	-0.127
AACCTCTC	0.349
GAGTACCC	0.342
GGGTCAGA	0.0808
ACCTCGCG	0.109
CACGGCTG	-0.212
AGGTCGTC	0.0799
AGAGCAAG	-0.196
GTCCCAAA	0.0529
ATAACCAC	0.46
CACCCGCA	-0.0495
GTTTGGAA	0.116
CCTGACCG	0.0354
CTAGGGAC	-0.0705
CGAGGGTA	0.371
AATGTCGT	-0.0154
CAGGGTAC	0.437
GGAACAAA	0.111
AGGTCACG	0.406
AGAACCTG	0.0538
CACGATCC	0.141
CCGGGTAC	0.348

Sequence	PBM E-score
AACTACCG	0.179
CTGAAGTA	0.0214
CCCTAGGA	0.0656
AGGGGTTC	0.173
ACCTCTCA	0.344
AAGGTCGT	0.334
ACAGGTCG	0.0832
AAGCACGT	-0.3
AGCGCACT	-0.293
TGACCAAA	0.28
GTGGGTAA	0.0319
GGAATCCA	-0.115
CGTCTCAC	-0.107
GGACCTCC	-0.134
AAAACCAC	0.197
ATAGGTAA	0.323
GGATCCCC	-0.152
AGAAGCTA	-0.265
CCCTACAC	0.0286
AAGAACTC	0.0396
TACCATAA	0.367
ACGGTGAC	-0.0408
GAGTAACC	0.399
AGGGTATG	0.395
AGGTACCT	0.443

Sequence	PBM E-score
CTGGAGGA	-0.216
ACTGCTAG	-0.269
ATATAACC	0.456
ATCTCACC	-0.0161
ACAACCAA	0.267
ACCTTGAT	0.325
AGTAACCC	0.443
GTCGATGA	-0.149
GAGTTAAC	0.00603
CAGTTACC	0.208
GACAGTCA	-0.217
GCTCTCTA	-0.246
GGGTAGTA	0.219
CAGTTACG	-0.0217
ATCGCTCA	-0.0114
CTAATGGC	0.134
CGACCCTA	0.328
AACCCAAT	0.187
ACCCCCTC	-0.0959
ATGGTGCA	0.0684
CCATCAAA	0.0846
CACCGGTA	0.188
ACATACCA	-0.0785
ACCTTATG	0.314
ATGGGGCG	-0.129

Sequence	PBM E-score
AATTAACC	0.327
ACTAACCG	0.144
GGCATCCA	-0.107
CGGTTGTA	0.153
TACCTAGA	0.163
AAAACCCC	0.276
CAAGGACA	-0.0888
GGGTAAAA	0.306
GCGTTATA	0.218
CGGGCCAC	0.125
AGCGAATC	-0.083
CCCTCTGA	0.0399
GTACCCGA	0.184
ACAGAACC	0.0979
AGGTTAGA	0.185
GAGCAACC	0.0661
GAAAGGTC	0.294
GAAGACCC	0.236
AGGGTGAT	0.427
AACCGGTC	0.14
ATTAACAC	0.172
ATGGGTTC	0.116
ATAGCGAT	0.0306
AGGTCAGA	0.149
CGTTAAGA	-0.0174

Sequence	PBM E-score
CAACCTTA	0.286
CGGGTTAC	0.439
ATTAACCA	0.246
AGGGGCTG	-0.0614
AAAAGGTT	0.444
AATCAGTC	-0.107
CACCATTA	0.037
CCGACCTC	-0.0902
CCCCCGAA	-0.164
GGTAACAA	0.38
AAGTTGTA	0.112
AAGGTCGC	0.193
CGGTACAC	0.0303
CTGTACTA	0.0369
ACCTCTAC	0.259
AGGTCAGG	0.141
GCAACTGC	-0.207
TACCCCGA	0.34
CACTGCGC	-0.192
GCGGGTAA	0.106
AACCCCCG	-0.149
CCCTAAGC	-0.159
CTGTTACA	0.0543
CAACCCAA	0.272
AGTACTTC	0.148

Sequence	PBM E-score
CATAACCA	0.462
AGGTAAGA	0.125
ATCCCTAA	0.006
ATCGACCG	-0.132
CAGGTAAA	0.133
AGGGTGGC	0.293
AGAGGCCC	-0.108
ACCTTAAC	0.358
CTATTCGA	-0.0524
AGGTGACC	0.393
AGGTACTA	0.29
ACCCTCAC	0.251
CGGGTTGA	0.24
GAGGTCAA	0.21
ACCTACAA	0.178
CCTTAACA	0.116
TGGGTACA	0.174
ATCTGTCC	-0.318
CTAGTAGC	-0.168
CAAGCTCA	-0.197
GGTAACTA	0.313
GAAGTGGC	-0.106
TCAAAAAA	0.202
GGTTGCGA	0.335

Source: the supplement of paper PMC3334620
